Assay results from the supplement of paper PMC10849652.
Of roughly 7,900 targets only a part is listed; those with a hit were picked by preference. About 0.6% of all pairs of compound and target were hits.

How the values were obtained:
Assay in all cases: log2 fold change, soluble protein after heating vs DMSO (PISA); higher = thermal stabilisation; K562 cells, 10 uM, 30 min; active = over 0.2 and 3.5 SD of the protein, either way, in both replicates (recomputed)
[1] = compound: C1=CC=C(C=C1)[C@H](COC2=CC3=C(C=C2)NC(=O)N3)NC(=O)C4=CC=CN(C4=O)CC5=CC(=C(C=C5)F)F
Outline: (§1)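 K562 cells at 2×10^6 cells/mL were exposed to 10 μM compound for 30 min, then aliquots were heated for 3 min across 48°C-58°C, pooled, and extracted in PBS containing 0.5% NP-40 at 4°C. The supernatant after 21,000xg for 90 min was taken as soluble protein and measured by TMTpro 16plex LC-MS/MS with channel sums equalised. Thermal stability is reported relative to control samples, with values from duplicates. Fold changes are given on a log2 scale.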

[2] = compound: CC1=C(SC2=C1C(=N[C@H](C3=NN=C(N32)C)CC(=O)N)C4=CC=C(C=C4)Cl)C
Outline: as §1

[3] = compound: CC1=C2C(=CC=C1)N=C(N(C2=O)C3=CC=CC=C3C)CN4C=NC5=C(N=CN=C54)N
Outline: as §1

[4] = compound: Cc1sc2c(c1C)C(c1ccc(Cl)cc1)=N[C@@H](CC(=O)OC(C)(C)C)c1nnc(C)n1-2
Outline: as §1

[5] = compound: c1ccc([C@@H]2C[C@H]2NC2CCNCC2)cc1
Outline: as §1

Measured: log2 fold change

SPAG9 isoform 4 (UniProt O60271)
inactive: [1] 0.15 | [2] 0.006 | [3] -0.048 | [4] 0.028 | [5] 0.025

SUCLG1 (UniProt P53597)
Sequence of UniProt P53597 (P53597 whole entry, looked up): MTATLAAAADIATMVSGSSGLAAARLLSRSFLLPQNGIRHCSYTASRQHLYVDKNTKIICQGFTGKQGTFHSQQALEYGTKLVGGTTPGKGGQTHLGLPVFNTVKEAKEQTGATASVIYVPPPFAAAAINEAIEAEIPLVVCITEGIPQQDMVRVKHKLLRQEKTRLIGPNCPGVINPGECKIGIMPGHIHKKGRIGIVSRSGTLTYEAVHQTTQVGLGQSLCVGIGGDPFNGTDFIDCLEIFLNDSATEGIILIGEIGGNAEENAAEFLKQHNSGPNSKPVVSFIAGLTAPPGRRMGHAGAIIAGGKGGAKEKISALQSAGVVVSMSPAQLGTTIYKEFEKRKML
inactive: [1] 0.004 | [2] 0.073 | [3] 0.042 | [4] -0.021 | [5] -0.041

SRSF2 (UniProt Q01130)
Sequence of UniProt Q01130 (Q01130 whole entry, looked up): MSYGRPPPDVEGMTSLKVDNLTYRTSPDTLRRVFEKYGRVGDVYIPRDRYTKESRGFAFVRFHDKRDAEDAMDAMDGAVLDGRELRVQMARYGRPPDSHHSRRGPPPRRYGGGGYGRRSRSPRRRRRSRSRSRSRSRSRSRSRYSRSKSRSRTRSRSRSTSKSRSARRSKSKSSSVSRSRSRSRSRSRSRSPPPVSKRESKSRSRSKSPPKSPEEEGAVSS
inactive: [1] 0.008 | [2] -0.047 | [3] -0.052 | [4] 0.061 | [5] 0.143

TACC2 (UniProt O95359)
inactive: [1] -0.031 | [2] -0.03 | [3] 0.166 | [4] 0.011 | [5] 0.05

SLK isoform 2 (UniProt Q9H2G2)
inactive: [1] 0.016 | [2] 0.034 | [3] 0.042 | [4] 0.021 | [5] -0.005

SPCS2 (UniProt Q15005)
Sequence of UniProt Q15005 (Q15005 whole entry, looked up): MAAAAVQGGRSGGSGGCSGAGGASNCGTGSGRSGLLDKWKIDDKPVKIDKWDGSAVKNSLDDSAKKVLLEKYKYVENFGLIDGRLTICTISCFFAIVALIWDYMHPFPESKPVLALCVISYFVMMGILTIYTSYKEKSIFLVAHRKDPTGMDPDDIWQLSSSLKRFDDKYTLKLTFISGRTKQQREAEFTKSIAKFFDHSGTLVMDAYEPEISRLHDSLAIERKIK
inactive: [1] -0.011 | [2] 0.043 | [3] -0.034 | [4] -0.061 | [5] -0.031

STXBP5 (UniProt Q5T5C0)
inactive: [1] -0.011 | [2] 0.017 | [3] 0.15 | [4] -0.04 | [5] -0.027

SMAP2 (UniProt Q8WU79)
Sequence of UniProt Q8WU79 (Q8WU79 whole entry, looked up): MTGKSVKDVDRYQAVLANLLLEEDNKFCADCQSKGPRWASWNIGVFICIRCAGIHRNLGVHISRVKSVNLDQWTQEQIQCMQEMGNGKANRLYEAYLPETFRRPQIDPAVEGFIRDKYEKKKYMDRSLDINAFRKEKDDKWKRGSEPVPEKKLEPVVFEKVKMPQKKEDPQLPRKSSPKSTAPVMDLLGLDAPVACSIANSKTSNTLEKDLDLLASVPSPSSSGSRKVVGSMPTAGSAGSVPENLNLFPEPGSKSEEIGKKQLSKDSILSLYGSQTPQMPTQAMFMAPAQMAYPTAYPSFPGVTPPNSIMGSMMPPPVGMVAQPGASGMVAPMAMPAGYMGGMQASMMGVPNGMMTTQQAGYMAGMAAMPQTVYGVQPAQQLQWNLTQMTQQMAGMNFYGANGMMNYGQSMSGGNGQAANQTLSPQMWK
inactive: [1] -0.041 | [2] 0.013 | [3] 0.086 | [4] 0.001 | [5] 0.011

SLC30A10 (UniProt Q6XR72)
inactive: [1] 0.066 | [2] -0.005 | [3] 0.113 | [4] -0.003 | [5] 0.059

SLC38A9 (UniProt Q8NBW4)
Sequence of UniProt Q8NBW4 (Q8NBW4 whole entry, looked up): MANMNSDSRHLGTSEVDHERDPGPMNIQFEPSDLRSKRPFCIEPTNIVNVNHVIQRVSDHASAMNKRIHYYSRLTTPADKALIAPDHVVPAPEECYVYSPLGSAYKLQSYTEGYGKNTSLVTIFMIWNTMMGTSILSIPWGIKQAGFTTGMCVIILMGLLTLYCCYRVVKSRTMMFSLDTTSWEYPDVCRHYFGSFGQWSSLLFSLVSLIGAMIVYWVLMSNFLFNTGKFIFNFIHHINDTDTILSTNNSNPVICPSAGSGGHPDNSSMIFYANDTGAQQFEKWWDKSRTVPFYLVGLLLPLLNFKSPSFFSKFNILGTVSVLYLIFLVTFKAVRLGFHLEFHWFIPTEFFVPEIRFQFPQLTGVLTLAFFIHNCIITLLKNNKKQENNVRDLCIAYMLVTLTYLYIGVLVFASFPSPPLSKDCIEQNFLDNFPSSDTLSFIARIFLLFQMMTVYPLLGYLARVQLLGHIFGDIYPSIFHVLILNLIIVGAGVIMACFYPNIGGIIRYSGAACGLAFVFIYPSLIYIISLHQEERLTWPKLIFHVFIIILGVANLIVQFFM
inactive: [1] 0.053 | [2] -0.019 | [3] 0.065 | [4] -0.014 | [5] 0.042

TERF2IP (UniProt Q9NYB0)
Sequence of UniProt Q9NYB0 (Q9NYB0 whole entry, looked up): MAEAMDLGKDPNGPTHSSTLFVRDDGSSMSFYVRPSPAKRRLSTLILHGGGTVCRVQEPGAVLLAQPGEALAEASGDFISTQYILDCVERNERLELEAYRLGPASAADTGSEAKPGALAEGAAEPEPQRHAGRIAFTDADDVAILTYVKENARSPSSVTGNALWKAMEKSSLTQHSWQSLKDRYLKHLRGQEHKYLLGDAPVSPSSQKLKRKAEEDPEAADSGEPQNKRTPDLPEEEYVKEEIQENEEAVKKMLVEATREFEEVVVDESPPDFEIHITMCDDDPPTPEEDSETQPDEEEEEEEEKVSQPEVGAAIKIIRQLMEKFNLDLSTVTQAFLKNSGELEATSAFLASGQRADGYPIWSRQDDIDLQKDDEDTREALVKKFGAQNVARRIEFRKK
inactive: [1] 0.003 | [2] 0.01 | [3] 0.004 | [4] -0.01 | [5] 0.066

THYN1 (UniProt Q9P016)
Sequence of UniProt Q9P016 (Q9P016 whole entry, looked up): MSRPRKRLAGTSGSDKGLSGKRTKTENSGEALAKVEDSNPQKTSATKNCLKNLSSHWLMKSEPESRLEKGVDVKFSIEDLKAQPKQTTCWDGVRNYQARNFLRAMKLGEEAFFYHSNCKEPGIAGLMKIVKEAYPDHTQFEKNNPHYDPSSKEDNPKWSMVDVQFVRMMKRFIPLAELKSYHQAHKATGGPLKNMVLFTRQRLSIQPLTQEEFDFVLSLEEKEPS
inactive: [1] -0.024 | [2] 0.044 | [3] 0.043 | [4] 0.01 | [5] -0.067

TIMM13 (UniProt Q9Y5L4)
inactive: [1] -0.049 | [2] 0.049 | [3] 0.012 | [4] -0.035 | [5] 0.013

STAT6 (UniProt P42226)
Sequence of UniProt P42226 (P42226 whole entry, looked up): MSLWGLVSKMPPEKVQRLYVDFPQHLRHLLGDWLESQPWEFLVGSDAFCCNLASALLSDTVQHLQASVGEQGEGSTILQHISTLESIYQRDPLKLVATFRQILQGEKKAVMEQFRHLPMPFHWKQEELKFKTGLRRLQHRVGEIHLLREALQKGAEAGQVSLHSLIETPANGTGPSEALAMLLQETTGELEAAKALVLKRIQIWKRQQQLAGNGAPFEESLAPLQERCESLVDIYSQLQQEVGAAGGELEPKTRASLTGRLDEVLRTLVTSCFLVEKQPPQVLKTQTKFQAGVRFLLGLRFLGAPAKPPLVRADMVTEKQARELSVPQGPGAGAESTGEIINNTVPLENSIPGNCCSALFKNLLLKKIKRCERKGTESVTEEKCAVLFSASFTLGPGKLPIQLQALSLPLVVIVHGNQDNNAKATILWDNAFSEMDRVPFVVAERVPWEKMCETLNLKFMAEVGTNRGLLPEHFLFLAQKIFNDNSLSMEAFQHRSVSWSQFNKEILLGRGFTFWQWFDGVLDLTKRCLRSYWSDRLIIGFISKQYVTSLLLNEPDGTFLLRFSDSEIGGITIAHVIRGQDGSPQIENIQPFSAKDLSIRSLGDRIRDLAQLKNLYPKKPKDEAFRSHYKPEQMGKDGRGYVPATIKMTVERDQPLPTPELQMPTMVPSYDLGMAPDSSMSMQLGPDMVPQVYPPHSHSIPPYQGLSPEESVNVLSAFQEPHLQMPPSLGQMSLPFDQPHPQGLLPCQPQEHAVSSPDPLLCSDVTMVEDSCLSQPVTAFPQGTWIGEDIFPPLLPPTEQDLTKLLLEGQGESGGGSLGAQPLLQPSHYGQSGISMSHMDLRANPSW
inactive: [1] -0.02 | [2] -0.019 | [3] 0.198 | [4] 0.009 | [5] -0.015

SUN2 (UniProt Q9UH99)
inactive: [1] 0.029 | [2] -0.004 | [3] -0.025 | [4] 0.025 | [5] -0.015

SLC9A6 isoform 2 (UniProt Q92581)
Sequence of UniProt Q92581 (Q92581 whole entry, looked up): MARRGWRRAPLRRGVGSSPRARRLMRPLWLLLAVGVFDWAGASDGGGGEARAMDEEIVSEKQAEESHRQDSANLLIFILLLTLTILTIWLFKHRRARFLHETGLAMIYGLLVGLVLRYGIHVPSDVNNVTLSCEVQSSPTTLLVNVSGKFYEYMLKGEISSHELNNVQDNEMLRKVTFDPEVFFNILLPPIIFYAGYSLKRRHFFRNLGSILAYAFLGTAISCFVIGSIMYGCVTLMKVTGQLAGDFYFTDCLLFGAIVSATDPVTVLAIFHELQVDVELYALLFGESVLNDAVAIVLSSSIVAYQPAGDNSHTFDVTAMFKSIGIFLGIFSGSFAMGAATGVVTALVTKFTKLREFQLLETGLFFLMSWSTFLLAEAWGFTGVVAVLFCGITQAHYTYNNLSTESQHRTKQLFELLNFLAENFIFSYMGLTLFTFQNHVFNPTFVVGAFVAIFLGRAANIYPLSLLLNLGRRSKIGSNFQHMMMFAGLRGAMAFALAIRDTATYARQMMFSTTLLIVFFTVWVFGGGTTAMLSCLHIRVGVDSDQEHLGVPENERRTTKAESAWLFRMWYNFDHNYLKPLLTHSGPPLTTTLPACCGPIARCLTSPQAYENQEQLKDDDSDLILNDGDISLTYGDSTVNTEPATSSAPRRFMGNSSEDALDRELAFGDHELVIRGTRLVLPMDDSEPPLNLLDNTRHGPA
inactive: [1] -0.007 | [2] 0.066 | [3] 0.068 | [4] -0.014 | [5] 0.047

SRC isoform 2 (UniProt P12931)
Sequence of UniProt P12931 (P12931 whole entry, looked up): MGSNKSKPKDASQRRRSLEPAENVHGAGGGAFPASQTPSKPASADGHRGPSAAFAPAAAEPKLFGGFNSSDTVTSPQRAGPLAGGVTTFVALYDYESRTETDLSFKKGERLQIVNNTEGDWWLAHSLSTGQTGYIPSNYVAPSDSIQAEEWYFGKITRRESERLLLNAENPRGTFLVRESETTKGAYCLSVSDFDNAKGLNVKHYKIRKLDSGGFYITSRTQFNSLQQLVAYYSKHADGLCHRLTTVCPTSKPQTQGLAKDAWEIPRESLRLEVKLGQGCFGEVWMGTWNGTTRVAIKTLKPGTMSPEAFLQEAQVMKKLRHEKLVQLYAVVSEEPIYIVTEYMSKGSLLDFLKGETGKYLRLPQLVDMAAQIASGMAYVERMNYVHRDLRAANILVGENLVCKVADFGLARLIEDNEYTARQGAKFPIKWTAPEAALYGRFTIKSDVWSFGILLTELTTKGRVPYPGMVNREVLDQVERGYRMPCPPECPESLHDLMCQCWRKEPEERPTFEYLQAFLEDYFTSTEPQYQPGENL
inactive: [1] 0.016 | [2] 0.181 | [3] 0.125 | [4] 0.042 | [5] 0.003

STARD9 (UniProt Q9P2P6)
inactive: [1] -0.073 | [2] 0.147 | [3] -0.072 | [4] 0.042 | [5] -0.087

SNX6 (UniProt Q9UNH7)
Sequence of UniProt Q9UNH7 (Q9UNH7 whole entry, looked up): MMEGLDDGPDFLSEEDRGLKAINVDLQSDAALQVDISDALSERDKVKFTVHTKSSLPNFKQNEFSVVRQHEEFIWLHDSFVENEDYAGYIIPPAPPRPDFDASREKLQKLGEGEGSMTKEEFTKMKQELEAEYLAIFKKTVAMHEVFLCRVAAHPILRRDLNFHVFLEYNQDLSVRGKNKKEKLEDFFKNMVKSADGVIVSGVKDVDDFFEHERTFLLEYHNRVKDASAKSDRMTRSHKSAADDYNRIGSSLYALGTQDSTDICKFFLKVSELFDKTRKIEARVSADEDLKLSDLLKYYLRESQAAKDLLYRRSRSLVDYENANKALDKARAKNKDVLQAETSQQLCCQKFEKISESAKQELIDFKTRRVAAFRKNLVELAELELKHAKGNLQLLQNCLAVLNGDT
inactive: [1] -0.037 | [2] 0.039 | [3] 0.053 | [4] 0.012 | [5] -0.11
